# Experimental data from PubChem BioAssay (Tox21).
# Records with an inconclusive call do not appear. Entries that show only a call come without a potency. A number with no mark means an inactive call. Active and inactive are the calls of the source. Calls follow the shape of the full dose curve.
# Assay: Nuclear factor erythroid 2-related factor 2/antioxidant responsive element (Nrf2/ARE) small molecule agonists: luciferase reporter gene qHTS assay in human keratinocytes (AID 1919969); also: nearly all actives have a fitted effect of over 35% in size
# Potency is read from the fitted curve at half-maximal effect.
Structure (SMILES),Potency,"activity, positive = activation"
C[C@@H](NCCCc1cccc(C(F)(F)F)c1)c1cccc2ccccc12,inactive,–
CC(=O)NNC(C)=O,inactive,–
CCCCOCC(C)OCC(C)O (stereo not given),inactive,–
CCCCCCCCNC,inactive,–
CCN1CCN(C(=O)N[C@@H](C(=O)N[C@@H]2C(=O)N3C(C(=O)O)=C(CSc4nnnn4C)CS[C@H]23)c2ccc(O)cc2)C(=O)C1=O,inactive,–
CC(C)(C)CC(C)(C)c1ccc(OCCO)cc1,inactive,–
CC(=O)SCc1ccco1,inactive,–
O=C(NO)C1(NS(=O)(=O)c2ccc(Oc3ccc(F)cc3)cc2)CCOCC1,inactive,–
CC(C)CCCC(C)CC=O (stereo not given),inactive,–
NCCCCCCNCCCCCCN,inactive,–
CCOC(=O)c1ccccc1OC,inactive,–
Cc1cccc(C)c1NC(=O)C(C)N (stereo not given),inactive,–
CCC1(c2cnc[nH]2)Cc2ccccc2C1,inactive,–
COCC(=O)O[C@]1(CCN(C)CCCc2nc3ccccc3[nH]2)CCc2cc(F)ccc2[C@@H]1C(C)C,inactive,–
CCCCCCCCCCCCCCC[C@H](O)[C@@H](N)CO,inactive,–
C[C@@H](Oc1ccc(CNC(=O)c2cccnc2Oc2ccc3c(c2)OCO3)c(F)c1)C(=O)O,inactive,–
[Cl][Bi]([Cl])([c]1ccccc1)([c]1ccccc1)[c]1ccccc1,1.53 µM (active),–
CC/C(=C(/c1ccc(O)cc1)c1ccc(OCCN(C)C)cc1)c1ccccc1,inactive,–
CC/C(=C(\c1ccc(O)cc1)c1ccc(OCCN(C)C)cc1)c1ccccc1,inactive,–
CCCCCCCCCCCCCCCCN,inactive,–

Structure (SMILES),Potency,"activity, positive = activation"
CCCC(=O)OCCc1ccccc1,inactive,–
CCn1nc(C(=O)O)c(=O)c2cc3c(cc21)OCO3,inactive,–
CSCC[C@H](NC(=O)[C@H](Cc1c[nH]c2ccccc12)NC(=O)CCNC(=O)OC(C)(C)C)C(=O)N[C@@H](CC(=O)O)C(=O)N[C@@H](Cc1ccccc1)C(N)=O,inactive,–
O=C1CCC(=O)N1Cl,inactive,–
CCCCC(CC)COS(=O)(=O)O (stereo not given),inactive,–
C[C@H]1[C@@H](c2ccccc2)NC(=O)N1C,inactive,–
CCN(CC)c1ccc2c(c1)Oc1cc(N(CC)CC)ccc1C21OC(=O)c2ccccc21,inactive,–
CCCCOCCOC(=O)COc1nc(Cl)c(Cl)cc1Cl,inactive,–
CCCc1ccc(OCC(=O)N2CCN(C(=O)COc3ccc(CCC)cc3OC)CC2)c(OC)c1,inactive,–
c1ccc(Cc2ccccc2)cc1,inactive,–
O=[N+]([O-])c1ccc(Cl)cc1Cl,inactive,–
CC1(COc2ccc(CC3SC(=O)NC3=O)cc2)CCCCC1 (stereo not given),29.8 µM (active),–
Cc1cc(=O)c2c(O)c3c(O)cc(=O)c4c3c3c(cc(O)c1c23)C(C)(C)C=4O,–,7.38% [at 19 µM]
CC(=O)CCC1=C(C)CCCC1(C)C,inactive,–
N[C@@H]1CONC1=O,inactive,–
C[C@H]1C[C@H]2[C@@H]3CCC4=CC(=O)C=C[C@]4(C)[C@@]3(Cl)[C@@H](O)C[C@]2(C)[C@@]1(O)C(=O)CO,inactive,–
CCCCCCCCCOC(=O)CCCCC(=O)OCCCCCCC,inactive,–
CN1C[C@H]2c3ccccc3Oc3ccc(Cl)cc3[C@@H]2C1,inactive,–
Fc1ccccc1[C@@H](F)COC1CCC(Nc2ncnc3[nH]ncc23)CC1 (stereo not given in full),inactive,–
O=C(N[C@@H](c1ccccc1)[C@@H]1CCCCN1)c1cccc(C(F)(F)F)c1Cl,inactive,–
